# In PubChem BioAssay (Tox21):
# Results filed as inconclusive are left out. Unmarked numbers belong to inactive results. Calls of active or inactive are those of the source. Unless noted, the call rests on the fitted dose curve.
# Biological target: Nuclear receptor ROR-gamma (Homo sapiens) (UniProt P51449)
# Experiment: qHTS assay to identify small molecule antagonists of the retinoid-related orphan receptor gamma (ROR-gamma) signaling pathway (AID 1159521; active means well fitted inhibition curve with a large enough effect in the repeat runs; further: nearly all actives have a fitted effect of over 50% in size; further: potency means the concentration at half of the fitted maximal effect;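 on activity change, negative = inhibition: CHO cells with doxycycline inducible ROR-gamma driving an RORE luciferase reporter; top concentration of the series differs between compounds; on the % scale 0 is the no-effect control and ±100 the full control effect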)
# Conditions: Tet-on RORgamma CHO cells, RORE-luciferase, 16 h; series mostly up to 92.4 µM; activity change, negative = inhibition: at the top concentration
# How it was run: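 Tet-on ROR-gamma CHO cells with ROR response element-luciferase reporter; compounds added 2 hr before 1 uM doxycycline induction, then 16 hr at 37 C. Antagonism scored as decreased ONE-Glo luminescence.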
SMILES,"activity change, negative = inhibition",Potency
Cc1ccc(NC=O)c(C)c1,-13.8%,–
CC(CN=Cc1ccccc1O)N=Cc1ccccc1O (stereo not drawn),8.77%,–
CCC(C)CCCC(C)(C)O (stereo not drawn),5.99%,–
CO[C@@H]1[C@@H](O[C@@H]2O[C@H](C)[C@@H](O[C@H]3C[C@@](C)(O)[C@@H](O)[C@H](C)O3)[C@H](N(C)C)[C@H]2O)[C@@H](CC=O)C[C@@H](C)[C@@H](O[C@@H]2CC[C@H](N(C)C)[C@@H](C)O2)/C=C/C=C/C[C@@H](C)OC(=O)C[C@H]1OC(C)=O,14.7% [at 42.5 µM],–
CC(=O)Nc1ccccc1O,0.074%,–
CCCCOC(=O)C(C)Oc1ccc(Oc2ccc(C(F)(F)F)cn2)cc1 (stereo not drawn),1.1%,–
C=CC(O)CCCCC (stereo not drawn),12.2%,–
CC(=O)OCC(=O)[C@@]1(O)CC[C@H]2[C@@H]3CCC4=CC(=O)C=C[C@]4(C)[C@@]3(F)[C@@H](O)C[C@@]21C,7.15% [at 42.5 µM],–
O=C(O)CNc1ccccc1,37.2%,–
O=C(Nc1ccccc1)c1cc([N+](=O)[O-])ccc1Cl,-28.2%,–
C=CC(C)CCC=C(C)C (stereo not drawn),13.3%,–
CC1=C(C)C(=O)C(CCCCC#CCCCC#CCO)=C(C)C1=O,–,29.8 µM (active)
CCCCCCCCC(=O)OCC(C)OC(=O)CCCCCCCC (stereo not drawn),11.6%,–
Cc1cc(C)n(CO)n1,0.053%,–
OCCCO,0.315%,–
CCCCOC(=O)CC#N,-4.42%,–
CCN(CCCCOC(=O)c1ccc(OC)c(OC)c1)C(C)Cc1ccc(OC)cc1 (stereo not drawn),-12.3% [at 42.5 µM],–
C[C@H](CN1CCCC1)C(=O)c1ccc(C(F)(F)F)cc1,16.8% [at 42.5 µM],–
CC(C)Oc1ccccc1O,2.73%,–
FC1(F)C(F)(F)C(F)(F)C2(F)C(F)(C1(F)F)C(F)(F)C(F)(F)C1(F)C(F)(F)C(F)(F)C(F)(F)C(F)(F)C12F (stereo not drawn),-10.8%,–

SMILES,"activity change, negative = inhibition",Potency
CCCCCCCCCCCCSC#N,1.21%,–
CNc1ccccc1,13.3%,–
CC(C)(C(=O)O)c1ccc(C(O)CCCN2CCC(C(O)(c3ccccc3)c3ccccc3)CC2)cc1 (stereo not drawn),7.65% [at 42.5 µM],–
CCCCC(CC)COCCC#N (stereo not drawn),10.3%,–
O=C1OC(=O)C2CC=CCC12 (stereo not drawn),-1.4%,–
C=CCCC,-3.4%,–
C=C(C)C(=O)OCCCCCCCCCCOC(=O)C(=C)C,75.5%,–
CC(O)CN (stereo not drawn),-2.6%,–
COC(=O)C(C)(C)C,12.9%,–
Nc1cccc2c(=O)[nH][nH]c(=O)c12,12.7%,–
Cc1cc(N)n(-c2ccccc2)n1,49%,–
CC[C@H](NC(C)C)[C@H](O)c1ccc(O)c2[nH]c(=O)ccc12,34.5% [at 42.5 µM],–
CC(O)C(C)O (stereo not drawn),4.49%,–
NC(=O)c1ccccc1C(N)=O,158%,–
O=Cc1ccc(Cl)c([N+](=O)[O-])c1,–,54.5 µM (active)
O=C(OCCOCCOCCOC(=O)c1ccccc1)c1ccccc1,-19.1%,–
CCCN(C1CCN(C(=O)C2CCNCC2)CC1)[C@@H]1CCc2ccc(OC)cc2C1,-10.6%,–
CC1(C)CC(=O)CC(C)(C)N1,-7.56%,–
CO[C@@H]1COCC[C@@H]1N[C@@H]1CC[C@@](C(=O)N2CCc3ncc(C(F)(F)F)cc3C2)(C(C)C)C1,12.7%,–

# System: not listed separately
# Experiment: qHTS assay to identify small molecule agonists of the AP-1 signaling pathway - cell viability counter screen (AID 1159525); further: nearly all actives have a fitted effect of over 55% in size
# Conditions: ME-180 (cervical carcinoma) AP-1-bla cells viability, ATP luminescence, 5 h; series mostly up to 76.8 µM; viability change, negative = cytotoxic: at the top concentration
# How it was run: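 Intracellular ATP by Cell Titer Glo luminescence (30 min, RT) in the same ME-180 AP-1-bla wells after the 5 h compound exposure at 37 °C. Normalised to tetra n-octyl ammonium bromide and DMSO controls.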
row,SMILES,"viability change, negative = cytotoxic"
1,Cc1ccc(NC=O)c(C)c1,0.287%
2,CC(CN=Cc1ccccc1O)N=Cc1ccccc1O (stereo not drawn),1.67%
3,CCC(C)CCCC(C)(C)O (stereo not drawn),-6.72%
4,CO[C@@H]1[C@@H](O[C@@H]2O[C@H](C)[C@@H](O[C@H]3C[C@@](C)(O)[C@@H](O)[C@H](C)O3)[C@H](N(C)C)[C@H]2O)[C@@H](CC=O)C[C@@H](C)[C@@H](O[C@@H]2CC[C@H](N(C)C)[C@@H](C)O2)/C=C/C=C/C[C@@H](C)OC(=O)C[C@H]1OC(C)=O,4.69% [at 35.3 µM]
5,CC(=O)Nc1ccccc1O,9.28%
6,CCCCOC(=O)C(C)Oc1ccc(Oc2ccc(C(F)(F)F)cn2)cc1 (stereo not drawn),1.23%
7,C=CC(O)CCCCC (stereo not drawn),-33.2%
8,CC(=O)OCC(=O)[C@@]1(O)CC[C@H]2[C@@H]3CCC4=CC(=O)C=C[C@]4(C)[C@@]3(F)[C@@H](O)C[C@@]21C,5.16% [at 35.3 µM]
9,O=C(O)CNc1ccccc1,-1.82%
10,O=C(Nc1ccccc1)c1cc([N+](=O)[O-])ccc1Cl,-20.8%
11,C=CC(C)CCC=C(C)C (stereo not drawn),1.03%
12,CC1=C(C)C(=O)C(CCCCC#CCCCC#CCO)=C(C)C1=O,-9.54% [at 35.3 µM]
13,CCCCCCCCC(=O)OCC(C)OC(=O)CCCCCCCC (stereo not drawn),1.03%
14,Cc1cc(C)n(CO)n1,0.241%
15,OCCCO,-0.476%
16,CCCCOC(=O)CC#N,-2.04%
17,CCN(CCCCOC(=O)c1ccc(OC)c(OC)c1)C(C)Cc1ccc(OC)cc1 (stereo not drawn),3.66% [at 35.3 µM]
18,C[C@H](CN1CCCC1)C(=O)c1ccc(C(F)(F)F)cc1,-3.97% [at 35.3 µM]
19,CC(C)Oc1ccccc1O,5.92%
20,FC1(F)C(F)(F)C(F)(F)C2(F)C(F)(C1(F)F)C(F)(F)C(F)(F)C1(F)C(F)(F)C(F)(F)C(F)(F)C(F)(F)C12F (stereo not drawn),-2.75%

row,SMILES,"viability change, negative = cytotoxic"
1,CCCCCCCCCCCCSC#N,-15.2%
2,CNc1ccccc1,3.65%
3,CC(C)(C(=O)O)c1ccc(C(O)CCCN2CCC(C(O)(c3ccccc3)c3ccccc3)CC2)cc1 (stereo not drawn),0.798% [at 35.3 µM]
4,CCCCC(CC)COCCC#N (stereo not drawn),3.78%
5,O=C1OC(=O)C2CC=CCC12 (stereo not drawn),-4.22%
6,C=CCCC,-13%
7,C=C(C)C(=O)OCCCCCCCCCCOC(=O)C(=C)C,0.809%
8,CC(O)CN (stereo not drawn),-15.2%
9,COC(=O)C(C)(C)C,13.6%
10,Nc1cccc2c(=O)[nH][nH]c(=O)c12,-1.57%
11,Cc1cc(N)n(-c2ccccc2)n1,3.84%
12,CC[C@H](NC(C)C)[C@H](O)c1ccc(O)c2[nH]c(=O)ccc12,-1.98% [at 35.3 µM]
13,CC(O)C(C)O (stereo not drawn),0.222%
14,NC(=O)c1ccccc1C(N)=O,-3.02%
15,O=Cc1ccc(Cl)c([N+](=O)[O-])c1,9.66%
16,O=C(OCCOCCOCCOC(=O)c1ccccc1)c1ccccc1,-5.24%
17,CCCN(C1CCN(C(=O)C2CCNCC2)CC1)[C@@H]1CCc2ccc(OC)cc2C1,-2.49%
18,CC1(C)CC(=O)CC(C)(C)N1,2.11%
19,CO[C@@H]1COCC[C@@H]1N[C@@H]1CC[C@@](C(=O)N2CCc3ncc(C(F)(F)F)cc3C2)(C(C)C)C1,1.46%
